HCV inh: inhibitors of hepatitis C virus infection. Huh7.5.1 HCVcc-Cre infection, luciferase reporter, 44 h. Potency, µM (top dose mostly 41.8 µM), without a hit: top-dose activity change, negative = inhibition, hits mostly inhibitors. 340,000 tested, 3.4% active; active means well fitted inhibition curve with a large enough effect; inconclusive means small, poorly fitted or top-dose-only effect, or another doubt; inactive means no such curve, though single readings can be large or run the other way; further: potency means the concentration at half of the fitted maximal effect; on the % scale 0 is the no-effect control and ±100 the full control effect
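A cell-based infection assay in which seeded cells (1,000 per well) receive test compound after 4 h, are inoculated with HCVcc-Cre at approximately 0.5 moi, and are incubated 44 h before luminescence detection.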
HCMV antiviral: human cytomegalovirus inhibition; activity change, negative = inhibition, % at 57.5 µM; AID 1259415; 410,000 tested, 4.5% active; HFF cells, HCMV-luciferase reporter, 72 h; active compounds read low; in the data active means activity change below about -60%; inconclusive means no clear call, values can overlap the other calls; inactive means above about -39%; further: on the % scale 0 is the no-effect control and ±100 the full control effect
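Two compound doses tested in HFFs infected with HCMV-luciferase, MOI 1 PFU/cell, 72 h at 37C. Lysate luminescence read with OneGlo; data normalized against buffer-only and 10uM Salinomycin inhibitor controls.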
SARS PLP yeast: blocks SARS-CoV papain-like protease in a yeast assay; S. cerevisiae expressing SARS-CoV PLpro, growth rescue; Potency, µM (series often up to 32.9 µM), inactives show at the top dose activity, positive = growth rescue, hits mostly activators; 330,000 tested, 0.19% active; AID 485353; calls by dose curve; further: potency means the concentration at half of the fitted maximal effect; 0% is about no effect; nearly all actives have a fitted effect of over 55% in size
FMDV antiviral: antivirals against foot and mouth disease virus. AID 1159524. 410,000 tested, 1.2% active. Potency, µM (top dose mostly 57.9 µM), without a hit: at the top dose activity change, negative = inhibition, actives largely listed as inhibitors. FMDV antiviral cell-based qHTS; calls by dose curve; tested in HEK293T cells; further: read-out not given here; potency means the concentration at half of the fitted maximal effect; on the % scale 0 is the no-effect control and ±100 the full control effect; nearly all actives have a fitted effect of over 45% in size
LASV entry inh: inhibitors of Lassa virus binding or cell entry; Lassa virus pseudotype entry inhibition, cell reporter; Potency, µM (top dose mostly 37.9 µM), for inactives: at the highest dose activity change, negative = inhibition, most hits filed as inhibitors; AID 540256; 300,000 tested, 1.2% active; calls by dose curve; tested in HEK293 cells; further: potency means the concentration at half of the fitted maximal effect; on the % scale 0 is the no-effect control and ±100 the full control effect; nearly all actives have a fitted effect of over 50% in size
Marburg entry inh: inhibitors of Marburg virus binding or cell entry | AID 540276 | Potency, µM (titrated, usually from 37.8 µM), without a hit: at the highest dose activity change, negative = inhibition, most hits filed as inhibitors | 300,000 tested, 1.8% active | Marburg virus pseudotyped entry inhibition, cell reporter; calls by dose curve; tested in HEK293 cells; further: potency means the concentration at half of the fitted maximal effect; on the % scale 0 is the no-effect control and ±100 the full control effect
An asterisk follows results filed as active; ? = inconclusive; · = no result given; ! = repeats disagree; [ ] = another dose, or the depositor's remark. A selection: hits, their analogues and other compounds. The true share with any hit is near 8%.

SMILES	HCV inh	HCMV antiviral	SARS PLP yeast	FMDV antiviral	LASV entry inh	Marburg entry inh
CCc1ccc(NC(=O)CSc2nc3c([nH]c4ccccc43)c(=O)n2C)cc1	·	55	·	22%	7%[46.1 µM]	·
CC(C)CNC(=O)C1(C)CCCN1Cc1ccc(S(C)(=O)=O)cc1 (centres undefined)	·	-102*	·	-12%	·	·
CC(=O)N1CCN(Cc2nc3cc([N+](=O)[O-])ccc3n2C)CC1	5%	-28	1%	-3%	·	·
Clc1ccc(OCCN2CCCCC2)cc1Cl	-8%	-27	-3%	-11%	5%	?
Cc1nnc(-c2ccccc2)c(=O)n1/N=C/c1c(O)ccc2ccccc12	?	-99*	3.2µM*	-5%	?	?
COc1cccc(-n2cc(C(=O)OCc3ccc(F)c(F)c3)c3ccccc3c2=O)c1	·	8	·	0%	17%[46.1 µM]	·
C[C@@H]1CC[C@H]2C(=O)O[C@@H](COc3ccc(C(C)(C)C)cc3)CN2[C@H]1c1ccc(Br)cc1	·	·	·	·	-26%[14.3 µM]	?
COc1ccc(-n2c(-c3ccc(Br)cc3)c[n+]3c2CCc2ccccc2-3)cc1	?	-100*	-28%	?	?	12µM*
CCCC(C)(C)C(=O)N1CCC1(C)C(=O)Nc1ccc2c(c1)OCCO2 (centres undefined)	·	-66*	·	-6%	·	·
Nc1ccc(N=Nc2ccccc2)c2cccnc12	2.5µM*	389	-4%	37%	·	·
O=C(c1cnsn1)N1CCOc2ccc(C(O)C(c3ccccc3)c3ccccc3)cc2C1 (centres undefined)	·	·	·	-18%	·	·
COc1ccc2ccccc2c1CNCCN1CCOCC1	-1%	35	-4%	-5%	·	·
Cc1ccc(-n2ncc(C(=O)NCCN3CCc4ccccc4C3)c2C2CCNCC2)cc1C	·	-24	·	-13%	5%[46.1 µM]	·
CCOC(=O)Cn1c(=O)cc(C)c2c(C)nn(-c3cccc(F)c3)c21	·	3	·	-16%	23%[46.1 µM]	·
Cc1cc(C)c2nc(NCc3ccccc3O)sc2c1	?	-65*	1%	41%	·	·
CCc1nc2c(OCCc3cccc(OC)c3)cccn2c1N(C=O)Cc1ccc(OC)cc1	·	-10	·	?	·	·
COc1ccc(/C=C(\NC(=O)c2ccccc2Cl)C(=O)NCCCC(=O)O)cc1	15%	4	0%	28%	-18%[46.1 µM]	2%[46.1 µM]
O=C1N/C(=C\c2ccccc2)c2ccccc21	7.1µM*	120	-10%	37%	10%	?
CCCCCCCCOc1ccc(C2CC(=O)NC2=O)cc1 (centres undefined)	25%	20	-14%	-7%	·	·
CN(c1ccccc1)S(=O)(=O)c1ccc(NC(=O)c2ccc(F)cc2)cc1	?	-26	·	?	?	18µM*
CCn1c(CNc2ccc(Cl)cc2)nnc1SCCN1CCCCC1	?	-106*	9%	-19%	-1%	-28%
Cc1ccccc1C1(CC(=O)N2CCOCC2)CC(=O)N(Cc2cccnc2)C1=O (centres undefined)	·	·	·	-13%	·	·
N#C/C(N=Nc1ccccc1O)=N\Nc1ccccc1O	11µM*	-99*	-3%	?	·	·
O=C(Nc1ccc(Cc2ccncc2)cc1)c1ccc(S(=O)(=O)N2CCCC2)cc1	5µM*	-87*	1%	16µM*	?	?
CCCC(O)(c1ccc(Cl)cc1)C(CN1CCOCC1)c1ccc(Cl)cc1 (centres undefined)	14%	-21	-1%	?	-16%[46.1 µM]	7.9µM*
SMILES	HCV inh	HCMV antiviral	SARS PLP yeast	FMDV antiviral	LASV entry inh	Marburg entry inh
CC(C)c1ccc(NC(=O)[C@H](NC(=O)[C@@H]2Cc3ccccc3CN2)c2ccccc2)cc1	-6%	·	0%	-8%	0%[46.1 µM]	4µM*
COc1ccc(NC(=O)Cn2c(=O)n(CCC(=O)NCCc3ccc(OC)c(OC)c3)c(=O)c3ccccc32)cc1Cl	·	9	·	-12%	25%[46.1 µM]	-9%[46.1 µM]
Cc1ccc2c(c1)CCCN2C(=O)c1cccs1	-27%	25	-19%	7%	-16%[14.3 µM]	8%
Cc1c(C(=O)Nc2ccccc2)sc2nc(-c3ccccc3)cn12	8.9µM*	1	-1%	-13%	3%	-1%
COc1ccc(-c2nc3ccccc3o2)cc1NC(=O)COc1ccc(C(C)(C)C)cc1	·	96	·	4%	14%[46.1 µM]	·
CCOc1ccccc1C(=O)Nc1nnc(CC)s1	11µM*	33	19%	6%	·	·
COc1ccc(C(=O)C2CCCN(Cc3cc(Cl)ccc3O)C2)c(OC)c1 (centres undefined)	11µM*	-26	5%	?	?	?
O=C(Nc1ccc(F)cc1F)Nc1csc2ccccc12	?	-18	-6%	7%	?	?
Clc1ccc(NNc2ccnc3cc(Cl)ccc23)cc1	-13%	-69*	-2%	9%	-3%	?
COc1ccccc1/C=C/C(=O)c1ccc(Cl)cc1	?	14	-12%	-30%	4%	13%
COCCCNC(=S)N1CCN(c2nc(-c3ccc(F)cc3)cs2)CC1	10µM*	-85*	11%	?	·	·
CCOC(=O)c1ccc2nc(NC(C)=O)sc2c1	-14%	118	-2%	24%	?	?
O=C(Nc1ccc(F)c(Cl)c1)C1CCN(c2ncccn2)CC1	·	-15	·	-7%	3%[46.1 µM]	2%[46.1 µM]
O=C(N/N=C/c1c(O)ccc2ccccc12)c1ccc(Br)o1	3.5µM*	-99*	12%	55%	?	?
CC(=O)N=c1c(C#N)cc2c(=O)n3cccc(C)c3nc2n1Cc1ccco1	11µM*	?	1%	-4%	·	·
CCOC(=O)C1=C(c2ccccc2)c2ccc(OC)cc2N(S(=O)(=O)C(F)(F)F)C1C(=O)OCC (centres undefined)	2µM*	-2	-11%	?	·	·
CCCOC(=O)c1ccc(NC(=O)c2cc(OC)c(OC)c(OC)c2Br)cc1	7.1µM*	25	-17%	-11%	?	?
O=C(C[C@@H]1C/C=C\C[C@H](Cc2ccc(F)cc2)C(=O)OCCNC1=O)N[C@H](CO)Cc1ccccc1	10%	-10	-11%	-28%	·	·
O=C(O)CSc1nnc(NC(=O)c2ccc3c(c2)OCO3)s1	17%	-6	-3%	?	8.9µM*	?
O=S(=O)(c1ccc(NC(=S)NCCc2ccccc2)cc1)N1CCOCC1	3%	-24	4%	43%	-12%	6%
O=C(O)c1c(Cl)cccc1Nc1ccccc1	-6%	46	·	-13%	27%[46.1 µM]	3%[46.1 µM]
COc1ccc2c(CNC3CCCCCC3)c(C(=O)O)n(Cc3ccc(C)cc3)c2c1	·	11	·	-16%	-14%[46.1 µM]	·
COc1ccccc1OCC(=O)N(Cc1nc(-c2ccccc2)no1)C(C)C	3.2µM*	-5	-3%	-2%	7.9µM*	?
